Test results as given in PubChem BioAssay (NCATS).
Inconclusive results are not listed. Where a call stands in place of a potency, no number is given. The source made the active and inactive calls. Calls follow the shape of the dose curve; as a rule, active = well fitted curve in the direction sought with a large enough effect; inconclusive = small, poorly fitted or top-dose-only effect, or another doubt; inactive = no such curve, though single readings can be large; an effect the other way counts as inactive or inconclusive.

What was measured:
[1] = target: Metallo-beta-lactamase type 2 (Klebsiella pneumoniae) (UniProt C7C422); experiment: qHTS to identify inhibitors of the New Delhi Metallo-beta-lactamase (NDM): assay validation screen against the NCATS LOPAC Collection (AID 1794843);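 also: nitrocefin turnover by NDM-1 measured as 485 nm absorbance at plateau; series mostly up to about 38 µM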
Chain of Metallo-beta-lactamase type 2 (Klebsiella pneumoniae) (C7C422 whole entry, looked up): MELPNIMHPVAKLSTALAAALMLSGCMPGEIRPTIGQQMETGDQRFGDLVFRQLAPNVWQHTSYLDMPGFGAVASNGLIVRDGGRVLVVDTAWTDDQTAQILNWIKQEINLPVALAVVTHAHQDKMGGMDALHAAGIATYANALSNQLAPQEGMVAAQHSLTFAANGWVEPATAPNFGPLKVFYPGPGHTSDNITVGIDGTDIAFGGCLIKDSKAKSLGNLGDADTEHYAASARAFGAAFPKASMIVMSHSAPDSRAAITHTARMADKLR
How it was run: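 Nitrocefin hydrolysis (50 uM substrate stock) by NDM-1, 2 nM final, was followed by 485 nm absorbance after compound preincubation; buffer was 50 mM HEPES pH 7.0, 1 uM ZnSO4, 0.01% Tween20.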

[2] = target: Glutathione peroxidase 1 (Homo sapiens) (UniProt P07203); experiment: Primary qHTS Assay for Inhibitors of Recombinant Selenoprotein Glutathione Peroxidase 1 (GPX1) (AID 1845191); also: nearly all actives have a fitted effect of over 65% in size; also: potency is read from the fitted curve at half-maximal effect
Chain of Glutathione peroxidase 1 (Homo sapiens) (P07203 whole entry, looked up): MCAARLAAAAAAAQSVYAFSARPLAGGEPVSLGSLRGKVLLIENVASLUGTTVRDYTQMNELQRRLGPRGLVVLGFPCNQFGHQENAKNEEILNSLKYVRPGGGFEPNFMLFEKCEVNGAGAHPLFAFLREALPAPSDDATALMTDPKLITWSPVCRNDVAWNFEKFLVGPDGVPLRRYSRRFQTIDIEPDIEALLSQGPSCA
How it was run: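 GPX1 10 nM, GR 100 nM, GSH 1 mM, NADPH 0.5 mM, CHP 0.5 mM (final). 30-min cpd preincubation, RT. Ex340/Em450 read t=0, t=15 min.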

[3] = target: Phospholipid hydroperoxide glutathione peroxidase GPX4 (Homo sapiens) (UniProt P36969); experiment: Primary qHTS Assay for Inhibitors of Recombinant Selenoprotein Glutathione Peroxidase 4 (GPX4) (AID 1845192); also: nearly all actives have a fitted effect of over 65% in size; also: potency is read from the fitted curve at half-maximal effect
Chain of Phospholipid hydroperoxide glutathione peroxidase GPX4 (Homo sapiens) (P36969 whole entry, looked up): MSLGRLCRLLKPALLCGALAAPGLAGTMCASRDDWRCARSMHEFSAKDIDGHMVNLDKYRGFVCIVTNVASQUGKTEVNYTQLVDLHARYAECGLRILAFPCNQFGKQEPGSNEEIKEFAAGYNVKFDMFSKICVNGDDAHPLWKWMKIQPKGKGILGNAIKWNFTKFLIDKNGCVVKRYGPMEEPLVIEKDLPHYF
How it was run: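 qHTS, GR-coupled: GPX4 200 nM + cpd 30 min RT → GSH 1 mM, NADPH 0.5 mM, GR 100 nM → CHP 0.5 mM start; fluor 340/450 at t0 and t15 min; no-enzyme wells as control.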

SMILES	Potency [1]	Potency [2]	Potency [3]
NC(N)=[N+]1CCc2ccccc2C1	inactive	inactive	inactive
N=S(=O)(O)Cc1noc2ccccc12	inactive	inactive	inactive
COc1cc(C(O)C(=O)O)ccc1O (centres undefined)	inactive	inactive	inactive
CCc1ccc2c(-c3cccc(Cl)c3)nc(=O)n(CC)c2n1	inactive	inactive	inactive
Nc1ncnc2c1ncn2C1CCCC1	inactive	inactive	inactive
O=C(O)C1CN(CCCP(=O)(O)O)CCN1 (centres undefined)	inactive	inactive	inactive
CC[C@@H]1Cc2cc(O)ccc2C2=C1c1ccc(O)cc1C[C@H]2CC	inactive	inactive	inactive
O=C(O)c1ccccc1Nc1ccccc1	inactive	inactive	inactive
Nc1ncnc2c1ncn2C1CCCO1 (centres undefined)	inactive	inactive	inactive
N[C@H](C(=O)O)[C@H]1C[C@@H]1C(=O)O	inactive	inactive	inactive
CC1CNCCN1S(=O)(=O)c1cccc2cnccc12 (centres undefined)	inactive	inactive	inactive
O=C(O)c1cc2cc(F)ccc2[nH]1	inactive	inactive	inactive
Nc1ncnc2c1c(-c1ccc(Oc3ccccc3)cc1)cn2C1CCCC1	inactive	inactive	inactive
C=C(C)C1CC=C(C(=O)O)CC1 (centres undefined)	inactive	inactive	inactive
Cn1c(=O)c2[nH]c(-c3ccc(S(=O)(=O)O)cc3)nc2n(C)c1=O	inactive	10 µM (active)	11.2 µM (active)
NCCNS(=O)(=O)c1cccc2c(Cl)cccc12	inactive	inactive	inactive
CC(C)(C)c1ccc(/C=C/C(=O)Nc2ccc3c(c2)OCCO3)cc1	inactive	inactive	inactive
N[C@@H](CCCC(=O)O)C(=O)O	inactive	inactive	inactive
NC(=O)CC[C@H](N)C(=O)O	inactive	inactive	inactive
CC1CCN=C(N)S1 (centres undefined)	inactive	inactive	inactive
CCCN(CCc1ccccc1)C1CCc2c(O)cccc2C1 (centres undefined)	inactive	inactive	inactive
CCC1(O)CC2CN(CCc3c([nH]c4ccccc34)[C@@](C(=O)OC)(c3cc4c(cc3OC)N(C=O)C3[C@]45CCN4CC=C[C@@](CC)([C@@H](OC(C)=O)[C@]3(O)C(=O)OC)[C@H]45)C2)C1 (some centres undefined)	inactive	inactive	inactive

SMILES	Potency [1]	Potency [2]	Potency [3]
N=C(N)c1ccccc1	inactive	inactive	inactive
CN(CC[C@@H](Oc1ccc(C(F)(F)F)cc1)c1ccccc1)CC(=O)O	inactive	inactive	inactive
COc1ccc(-c2cc3ncc(C)n3c(Nc3ncccc3C(N)=O)n2)cc1OC	inactive	inactive	inactive
Cn1c(=O)c2c(nc(/C=C/c3cccc(Cl)c3)n2C)n(C)c1=O	inactive	inactive	inactive
CC1CCN(CC[C@H]2CCCN2S(=O)(=O)c2cccc(O)c2)CC1	inactive	inactive	inactive
Cc1cc(Cn2cnc3c2C[C@@H](C(=O)O)N(C(=O)C(c2ccccc2)c2ccccc2)C3)ccc1N	inactive	inactive	inactive
NC1(C(=O)O)CC1	inactive	inactive	inactive
CCC(=O)N1CCN(C(=O)c2ccccc2)CC1	inactive	inactive	inactive
O=C(OCCN1CCOCC1)C1(c2ccccc2)CCCCC1	inactive	inactive	inactive
Cn1cc(C(F)(F)F)nc1-c1ccc(OCC(O)CNCCOc2ccc(O)c(C(N)=O)c2)cc1 (centres undefined)	inactive	inactive	inactive
O=C(O)C1=CCCN(CCON=C(c2ccccc2)c2ccccc2)C1	inactive	inactive	inactive
CN(C)S(=O)(=O)c1ccc2c(c1)/C(=C/c1cc3c([nH]1)CCCC3)C(=O)N2	inactive	inactive	inactive
O=c1cc(O)cc(/C=C/c2ccc(O)c(O)c2)o1	inactive	inactive	inactive
COc1cccc(OC)c1OCCNCC1CSc2ccccc2O1 (centres undefined)	inactive	inactive	inactive
CCCc1c(-c2ccc(O)cc2)nn(-c2ccc(O)cc2)c1-c1ccc(O)cc1	inactive	inactive	inactive
Nn1nnc2ccccc21	inactive	inactive	inactive
CCCCCCC/C=C\CCCCCCCCC(=O)O	inactive	inactive	inactive
CCCCCCCCCCCCCCSCC(=O)O	inactive	inactive	inactive
Cn1c(=O)[nH]c2ncn(C)c2c1=O	inactive	inactive	inactive
NCCCCN=C(N)N	inactive	inactive	inactive
N#CC(C#N)=C(N)/C(C#N)=C/c1ccc(O)cc1	inactive	inactive	inactive
